A selection: hits, their analogues and other compounds. The true share with any hit is near 13%.
RAM network inh = inhibitors of the yeast RAM network, primary screen, dse1pr::URA3 reporter, 5-FOA selection. S. cerevisiae dse1pr::URA3 reporter, 5-FOA growth OD615, 2 d; analog-sensitive cbk1-as2 kinase mutant strain. inhibition, % at 50 µM. 1.8% of 190,000 active. AID 868, 2007;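 active = inhibition above a set limit, 3 SD over mean compound inhibition, cut at about 8.4% in these data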;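 note: 0% = DMSO-only wells with no growth and 100% = 10 µM 1-NA-PP1 full growth; inhibition rescues growth on 5-FOA so higher OD means more RAM inhibition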
L major viab = Leishmania major promastigote growth inhibition, primary screen; Leishmania major promastigotes, resazurin fluorescence viability; inhibition, % at 10 µM; 9% of 200,000 active; AID 1063, 2008; in the data active = inhibition above about 50%;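 note: promastigotes grown with compound for 44 hours at 28 °C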
WT yeast gro inh = growth inhibition of WT strain, primary screen, mitochondrial fusion inhibitor project, WT and mutant strains, chemical genetic; mitochondrial fusion phenotypic screen; 2.1% of 190,000 active; inhibition, % at 10 µM; in the data active = inhibition above about 58%; tested in S. cerevisiae
CHOP inh = inhibitors of CHOP promoter induction, primary screen, cell-based, unfolded protein response, luciferase reporter; CHO-K1 CHOP-promoter luciferase, tunicamycin-induced, 15-18 h; inhibition, % at 10 µM; 3.8% of 220,000 active; AID 2732, 2010;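 active = compounds that reduced the stress-induced luciferase reporter signal by more than about 70% of percent inhibition, limit read from the data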;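 note: 0% = tunicamycin plus vehicle and 100% = wells without tunicamycin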
* = called active by the depositor; . = not tested or not shown.

SMILES	RAM network inh	L major viab	WT yeast gro inh	CHOP inh
O=[N+]([O-])c1ccc(N/N=C/c2cccc(O)c2O)c(S(=O)(=O)N2CCOCC2)c1	3	0	19	-7
CCCC(=O)N1CC(=O)Nc2ccc(F)cc2C1c1ccccc1 (centres undefined)	0	33	7	18
Cc1nn(C(=O)c2ccco2)c(C)c1CN1C(=O)c2ccccc2C1=O	1	-2	28	62
Oc1ccc(/C=N/Nc2ccc3ccccc3c2)c(O)c1	3	85*	49	56
CCOC(=O)c1cc(-c2ccccc2)n(CC(=O)Nc2ccc(OC)c(OC)c2)c1C	1	0	7	100*
O=C(CN1CCOCC1)Nc1ccc(-c2nc3ccccc3[nH]2)cc1	1	8	-10	1
CCOC(=O)c1sc(S(C)=O)c2c1CCc1conc1-2 (centres undefined)	.	.	.	15
COc1ccc(/C=C/C(=O)Oc2cccc(/C=N/NC(=O)Cc3ccc(Br)cc3)c2)cc1	.	.	.	71*
CC1=C(C#N)C(=O)N(C2CCS(=O)(=O)C2)C(=O)/C1=C\c1ccc(C)o1 (centres undefined)	.	.	.	-8
Cc1cc(C)n(CCCN2C(=O)c3cccc4cccc(c34)C2=O)n1	2	6	56	4
CSc1cccc(NC(=S)N(CCCN2CCC(C)CC2)Cc2cccs2)c1	0	61*	14	21
COc1ccccc1NS(=O)(=O)c1cccc(C(=O)OCC(=O)Nc2cc(C)on2)c1	3	28	1	14
Cc1ccc(OCCCCN2CCCC(C)C2)c([N+](=O)[O-])c1 (centres undefined)	0	86*	18	-13
CCOC(=O)c1c(NC(=O)CSc2nc3cccnc3n2C)sc(C(C)=O)c1C	4	-4	-5	55
CC(=O)C1=C(C)NC(SCC(=O)c2ccc(F)cc2)=C(C#N)C1CC(C)C (centres undefined)	2	24	-6	12
CCOC(=O)c1c(NC(=O)c2cccs2)sc2c1CCN(C(=O)OCC)C2	3	35	63*	22
CN(C)c1cc(=O)n2c(n1)SCCC2	1	-5	-13	-26
O=C(C1CCC(CNS(=O)(=O)c2cccc3nsnc23)CC1)N1CCN(c2ccccn2)CC1 (centres undefined)	0	1	-6	5
O=C(CCc1ccccc1)Nc1ccc2c(c1)OCCO2	-1	-3	-10	-2
O=c1c2ccccc2nc(/C=C/c2ccc([N+](=O)[O-])cc2)n1CCCO	-1	60*	-8	-6
Cc1ccc(-c2cc(C(F)F)n3ncc(C(=O)Nc4c(C)nn(Cc5ccccc5Cl)c4C)c3n2)cc1	6	57*	76*	55
CN(Cc1ccccc1)Cc1nc2c(c(=O)n(C)c(=O)n2C)n1CCCc1ccccc1	0	29	41	77*
COc1ccc2c(c1)C(=NO)c1cc(OC)ccc1-2	2	-3	-4	72*
CCC1CCCCN1C(=O)Cn1nc([N+](=O)[O-])c(Cl)c1C (centres undefined)	0	1	-2	-11
O=C(NNC(=O)C12CC3CC(CC(C3)C1)C2)[C@@H]1C[C@H]1c1ccccc1	1	6	-1	12
SMILES	RAM network inh	L major viab	WT yeast gro inh	CHOP inh
CCN(C(=O)COC(=O)c1ccc2[nH]c3c(c2c1)CCCC3)C1CCS(=O)(=O)C1 (centres undefined)	1	31	-6	22
Cc1ccc(C(C)NC(=O)/C(C#N)=C\c2c(C)[nH]c3ccccc23)cc1 (centres undefined)	1	0	88*	47
CN(C)c1nnnn1-c1ccccc1Oc1ncc(C(F)(F)F)cc1Cl	1	-1	-17	-18
C=CCn1c(=NC(=O)c2cc(Cl)sc2Cl)sc2cc(S(N)(=O)=O)ccc21	2	0	8	27
Cc1ccccc1CNC(=O)C(=O)Nc1nccs1	3	-9	-9	-14
CCOC(=O)N1CCN(CCC(=O)Nc2ccc(C)c(Br)c2)CC1	1	73*	0	0
CCNC(=O)N1c2ccc(OCC)cc2C(C)=CC1(C)C	-1	11	12	17
COc1ccc(/C=C/c2noc(-c3ccccc3O)n2)cc1	7	-4	23	11
CCC(C)NCCCOc1ccc(Cl)cc1C(C)(C)C (centres undefined)	-1	100*	27	40
O=C(N/N=C/c1ccc(Cl)cc1)C(=O)N1CCCCCC1	0	18	3	3
CN1CCN(CC(O)COc2ccc(C34CC5CC(CC(C5)C3)C4)cc2)CC1 (centres undefined)	0	100*	97*	34
CCN(CC)c1cc(C)c(C#N)c2nc3ccccc3n12	.	.	.	10
Cc1cc(=O)n2[nH]c(-c3ccc(F)cc3)cc2n1	1	0	60*	-18
O=[N+]([O-])c1cccc(CNC2CCCCCC2)c1	2	86*	8	50
COc1ccc(-c2[nH]c(-c3cccc(OC)c3)nc2SCC(=O)NCc2ccco2)cc1	2	17	15	33
CN1CCN(C(=S)c2ccc(Br)cc2)CC1	-1	85*	-19	-5
COc1ccc(Cc2nnc(Nc3c(C)cccc3C)o2)cc1OC	.	.	.	25
Nc1nc2ncc(-c3ccsc3)c(N)n2n1	0	2	4	16
CC(C)(C)C(=O)NC1(C(F)(F)F)NC(=O)N(Cc2ccccc2)C1=O (centres undefined)	.	.	.	8
Cc1ccc(SC(C)C(=O)Nc2ccncc2)cc1 (centres undefined)	0	93*	-8	42
CN(CCC#N)c1ccc(/C=C(\C#N)c2ccccn2)cc1	2	36	10	8
Cc1ccc(N2C(=O)C3C4C=CC(CNC(=S)Nc5cccc(Cl)c5)(O4)C3C2=O)cc1 (centres undefined)	4	79*	6	29
CCN1CCN(Cc2ccc(OCc3ccccc3)cc2)CC1	1	92*	8	1
NC(=O)c1ccsc1NC(=O)COC(=O)Cc1cccc2ccccc12	4	-2	78*	85*
CC1CN(c2nc(-c3ccc(Br)cc3)nnc2-c2ccccc2)CC(C)N1 (centres undefined)	0	90*	38	24
SMILES	RAM network inh	L major viab	WT yeast gro inh	CHOP inh
O=C(CCc1nnc(CCCc2ccccc2)o1)NC(C1CC1)C1CC1	1	-5	7	-33
CC(C)C[C@@H](CSc1ccc(Br)cc1)N1CCN(CC(C)C)CCC1=O	.	.	.	15
COc1ccc(N2CCN(c3nc4ccccc4nc3NS(=O)(=O)c3ccccc3)CC2)cc1	0	-2	33	8
COc1cccc(NC(=O)C(=O)NCc2ccncc2)c1	3	-3	4	-32
Cc1cc(N2CCN(C)CC2)nc2ccc(NC(=S)N3CCN(c4ccc(F)cc4)CC3)cc12	3	100*	0	13
CCc1c(C(=O)Nc2ccncc2)csc1C	0	32	23	71*
COc1cc(/C=C/CN2CCN(Cc3ccc(C)o3)C(CCO)C2)ccc1O (centres undefined)	1	-1	6	25

From PubChem BioAssay
